From PubChem BioAssay AID651919 (Sanford-Burnham Center for Chemical Genomics, 2012)
Where “and” joins values, the source holds several entries; their conditions need not be identical. Equal entries are not always repeated.

Target: C-X-C chemokine receptor type 6 (Homo sapiens) (UniProt O00574)
Experiment: antagonism of CXCR6 versus CXCR5 signaling – cell-based, CHO-K1 PathHunter beta-arrestin, luminescence, set 4, selectivity assay for CXCR6 antagonist project, profiling panel (AID 651919)
Settings: run 1, at 79 µM (top of the series)

Sequence of C-X-C chemokine receptor type 6 (Homo sapiens) (O00574 whole entry, looked up): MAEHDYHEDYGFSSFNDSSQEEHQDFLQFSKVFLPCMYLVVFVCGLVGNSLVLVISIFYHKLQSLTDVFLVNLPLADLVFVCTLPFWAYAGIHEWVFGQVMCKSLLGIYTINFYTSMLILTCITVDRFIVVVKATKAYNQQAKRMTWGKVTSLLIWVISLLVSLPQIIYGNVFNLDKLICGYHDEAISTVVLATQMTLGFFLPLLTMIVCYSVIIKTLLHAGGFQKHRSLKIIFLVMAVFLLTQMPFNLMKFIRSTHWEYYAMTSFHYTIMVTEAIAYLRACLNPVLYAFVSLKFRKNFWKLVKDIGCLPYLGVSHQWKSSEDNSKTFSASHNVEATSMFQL

SMILES: COc1ccc(C(=O)NC2CC3CCCC(C2)N3CC(=O)Nc2ccc(Cl)cc2)cc1 (centres undefined)
- inhibition: -4.29%

SMILES: COc1ccc(NC(=O)CN2C3CCCC2CC(NC(=O)c2ccc(OC)c(OC)c2)C3)cc1 (centres undefined)
- inhibition: 12.2%

SMILES: COc1ccc(C(=O)NC2CC3CCCC(C2)N3CC(=O)Nc2ccc(C)cc2)cc1 (centres undefined)
- inhibition: 13.2%

SMILES: COc1cc(OC)cc(C(=O)NC2CC3CCCC(C2)N3CC(=O)Nc2ccc(Cl)cc2)c1 (centres undefined)
- inhibition: 5.14%

SMILES: COc1ccc(C(=O)NC2CC3CCCC(C2)N3CC(=O)Nc2ccc(F)cc2)cc1 (centres undefined)
- inhibition: -4.57%

SMILES: COc1ccc(C(=O)NC2CC3CCCC(C2)N3CC(=O)Nc2ccc(Cl)cc2)cc1OC (centres undefined)
- inhibition: 9.09%

SMILES: COc1cc(OC)cc(C(=O)NC2CC3CCCC(C2)N3CC(=O)Nc2ccc(F)cc2)c1 (centres undefined)
- inhibition: 7.92%

SMILES: COc1cc(C(=O)NC2CC3CCCC(C2)N3CC(=O)Nc2ccc(C)cc2)cc(OC)c1OC (centres undefined)
- inhibition: 79%

SMILES: COc1ccc(C(=O)NC2CC3CCCC(C2)N3CC(=O)Nc2ccc(C)cc2)cc1OC (centres undefined)
- inhibition: 23.5%

SMILES: COc1cccc(C(=O)NC2CC3CCCC(C2)N3CC(=O)Nc2ccc(F)cc2)c1 (centres undefined)
- inhibition: -1.02%

SMILES: O=C(CN1C2CCCC1CC(NC(=O)c1ccc3c(c1)OCO3)C2)Nc1ccccc1 (centres undefined)
- inhibition: 12.3%

SMILES: O=C(CN1C2CCCC1CC(NC(=O)c1ccc3c(c1)OCO3)C2)Nc1ccc(F)cc1 (centres undefined)
- inhibition: -0.62%

SMILES: COc1cccc(C(=O)NC2CC3CCCC(C2)N3CC(=O)Nc2ccccc2)c1 (centres undefined)
- inhibition: 16.6%

SMILES: COc1ccc(CN2C3CCCC2CC(NC(=O)c2cc(OC)c(OC)c(OC)c2)C3)cc1 (centres undefined)
- inhibition: 57.9%

SMILES: COc1ccc(NC(=O)CN2C3CCCC2CC(NC(=O)c2cc(OC)cc(OC)c2)C3)cc1 (centres undefined)
- inhibition: 11.5%

SMILES: COc1ccc(NC(=O)CN2C3CCCC2CC(NC(=O)c2ccc(OC)cc2)C3)cc1 (centres undefined)
- inhibition: -3.32%

SMILES: COc1cccc(C(=O)NC2CC3CCCC(C2)N3CC(=O)Nc2ccc(C)cc2)c1 (centres undefined)
- inhibition: 16.6%

SMILES: COc1cc(OC)cc(C(=O)NC2CC3CCCC(C2)N3CC(=O)Nc2ccccc2)c1 (centres undefined)
- inhibition: 12.4%

SMILES: O=C(CN1C2CCCC1CC(NC(=O)c1ccccc1)C2)Nc1ccccc1 (centres undefined)
- inhibition: 10.1%

SMILES: COc1ccc(C(=O)NC2CC3CCCC(C2)N3CC(=O)Nc2ccccc2)cc1 (centres undefined)
- inhibition: 0.75%

SMILES: COc1cccc(C(=O)NC2CC3CCCC(C2)N3CC(=O)Nc2ccc(Cl)cc2)c1 (centres undefined)
- inhibition: 1.72%

SMILES: O=C(CN1C2CCCC1CC(NC(=O)c1ccc3c(c1)OCO3)C2)Nc1ccc(Cl)cc1 (centres undefined)
- inhibition: 3.65%

SMILES: COc1cc(C(=O)NC2CC3CCCC(C2)N3CC(=O)Nc2ccccc2)cc(OC)c1OC (centres undefined)
- inhibition: 96.3% and 90.5%

SMILES: COc1ccccc1NC(=O)CN1C2CCCC1CC(NC(=O)c1cc(OC)c(OC)c(OC)c1)C2 (centres undefined)
- inhibition: 97.4%

SMILES: COc1cc(C(=O)NC2CC3CCCC(C2)N3CC(=O)Nc2ccc(F)cc2)cc(OC)c1OC (centres undefined)
- inhibition: 84.8%

SMILES: COc1cc(C(=O)NC2CC3CCCC(C2)N3CC(=O)Nc2ccccc2Cl)cc(OC)c1OC (centres undefined)
- inhibition: 99.8% and 101%

SMILES: COc1ccc(NC(=O)CN2C3CCCC2CC(NC(=O)c2cccc(OC)c2)C3)cc1 (centres undefined)
- inhibition: 0.669%

SMILES: COc1cc(C(=O)NC2CC3CCCC(C2)N3CC(=O)Nc2ccc(Cl)cc2)cc(OC)c1OC (centres undefined)
- inhibition: 88.2%

SMILES: COc1ccc(NC(=O)CN2C3CCCC2CC(NC(=O)c2cc(OC)c(OC)c(OC)c2)C3)cc1 (centres undefined)
- inhibition: 66.4%

SMILES: COc1ccc(C(=O)NC2CC3CCCC(C2)N3CC(=O)Nc2ccccc2)cc1OC (centres undefined)
- inhibition: 33.7%

SMILES: COc1cc(OC)cc(C(=O)NC2CC3CCCC(C2)N3CC(=O)Nc2ccc(C)cc2)c1 (centres undefined)
- inhibition: 10.9%

SMILES: Cc1ccc(NC(=O)CN2C3CCCC2CC(NC(=O)c2ccc4c(c2)OCO4)C3)cc1 (centres undefined)
- inhibition: 11.9%

SMILES: COc1ccc(C(=O)NC2CC3CCCC(C2)N3CC(=O)Nc2ccc(F)cc2)cc1OC (centres undefined)
- inhibition: 15%

SMILES: COc1ccc(NC(=O)CN2C3CCCC2CC(NC(=O)c2ccc4c(c2)OCO4)C3)cc1 (centres undefined)
- inhibition: -0.217%
